Data: the supplement of paper PMC11732987, “Enantioselective OTUD7B fragment discovery through chemoproteomics screening and high-throughput optimisation” (Communications Chemistry, 2025)

Tests used:
Assay in all cases: log2 ratio of Biotin-Ahx-Ub-VS probe labelling (fragment/DMSO); higher = less target engagement (more negative = stronger competition), active = hit call of the paper (q ≤ 0.05, log2 ratio ≤ -1)
Settings in all cases: compound concentration: 200 uM; treatment time: 3 h
OTUD6B = target: T1, OTUD6B (UniProt Q8N6M0)
T1 sequence (whole entry): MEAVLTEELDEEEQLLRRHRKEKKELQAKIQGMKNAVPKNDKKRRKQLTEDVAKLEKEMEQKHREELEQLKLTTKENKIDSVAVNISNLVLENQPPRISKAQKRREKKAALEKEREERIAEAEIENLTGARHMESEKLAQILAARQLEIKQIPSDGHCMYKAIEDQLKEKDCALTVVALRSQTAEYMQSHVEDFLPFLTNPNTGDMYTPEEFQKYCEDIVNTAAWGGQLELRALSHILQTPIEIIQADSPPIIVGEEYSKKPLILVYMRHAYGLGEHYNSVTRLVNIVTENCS
Method in brief: (§1)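 HEK293T lysate, 495 µg per sample in Tris/CHAPS/IGEPAL buffer with protease inhibitors, was treated in triplicate with fragment at 200 µM or vehicle for 3 h and then with Biotin-Ahx-Ub-VS at 0.5 µM final for 1 h. Labelled DUBs were NeutrAvidin-enriched, digested with LysC and trypsin, and run by diaPASEF LC-MS/MS. Spectronaut label-free quantities were global-median-normalised, and values are average log2 fragment/vehicle ratios by unpaired t-test on proteins with ≥2 unique peptides.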

OTUD7B = target: T2, OTUD7B (UniProt Q6GQQ9)
T2 sequence (whole entry): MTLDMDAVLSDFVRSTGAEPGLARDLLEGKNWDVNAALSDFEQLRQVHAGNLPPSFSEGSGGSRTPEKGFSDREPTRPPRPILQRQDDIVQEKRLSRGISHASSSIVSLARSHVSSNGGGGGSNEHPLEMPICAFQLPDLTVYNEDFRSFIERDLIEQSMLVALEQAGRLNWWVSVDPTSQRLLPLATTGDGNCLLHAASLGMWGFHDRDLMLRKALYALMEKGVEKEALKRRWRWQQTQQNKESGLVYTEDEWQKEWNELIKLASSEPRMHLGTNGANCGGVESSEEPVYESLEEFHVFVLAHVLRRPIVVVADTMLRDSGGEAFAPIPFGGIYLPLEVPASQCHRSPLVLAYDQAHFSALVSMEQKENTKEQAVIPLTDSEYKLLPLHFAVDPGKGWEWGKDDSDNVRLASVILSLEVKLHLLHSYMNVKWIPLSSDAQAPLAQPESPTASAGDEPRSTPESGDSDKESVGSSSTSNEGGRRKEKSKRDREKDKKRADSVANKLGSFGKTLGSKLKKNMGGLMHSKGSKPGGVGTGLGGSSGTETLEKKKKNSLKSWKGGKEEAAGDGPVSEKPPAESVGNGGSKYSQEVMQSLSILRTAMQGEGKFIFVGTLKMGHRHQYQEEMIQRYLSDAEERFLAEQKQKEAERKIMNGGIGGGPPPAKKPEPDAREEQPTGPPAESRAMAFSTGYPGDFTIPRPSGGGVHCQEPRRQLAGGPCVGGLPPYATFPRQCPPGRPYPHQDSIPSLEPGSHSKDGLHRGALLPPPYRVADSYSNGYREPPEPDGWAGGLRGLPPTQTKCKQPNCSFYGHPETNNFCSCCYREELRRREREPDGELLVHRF
Method in brief: as §1

PRPF8 = PRPF8 (UniProt Q6P2Q9)
Method in brief: as §1

PSMD7 = target: T3, PSMD7 (UniProt P51665)
T3 sequence (whole entry): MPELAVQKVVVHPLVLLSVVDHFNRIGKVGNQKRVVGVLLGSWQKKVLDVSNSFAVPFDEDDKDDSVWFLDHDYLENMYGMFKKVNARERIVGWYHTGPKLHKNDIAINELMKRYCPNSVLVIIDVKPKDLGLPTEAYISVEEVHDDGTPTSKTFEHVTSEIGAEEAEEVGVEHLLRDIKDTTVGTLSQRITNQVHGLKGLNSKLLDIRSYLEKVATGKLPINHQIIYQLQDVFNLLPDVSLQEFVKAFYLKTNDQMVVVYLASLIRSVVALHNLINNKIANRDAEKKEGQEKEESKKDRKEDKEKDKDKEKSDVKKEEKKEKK
Method in brief: as §1

UCHL1 = UCHL1 (UniProt P09936)
Method in brief: as §1

UCHL3 = target: T4, UCHL3 (UniProt P15374)
T4 sequence (whole entry): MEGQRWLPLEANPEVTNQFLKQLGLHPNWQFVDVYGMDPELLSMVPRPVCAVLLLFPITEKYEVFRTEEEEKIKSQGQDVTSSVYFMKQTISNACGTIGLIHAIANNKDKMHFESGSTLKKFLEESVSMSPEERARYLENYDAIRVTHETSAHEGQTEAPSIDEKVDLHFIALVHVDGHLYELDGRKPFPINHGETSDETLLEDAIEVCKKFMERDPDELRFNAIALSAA
Method in brief: as §1

UCHL5 = target: T5, UCHL5 (UniProt Q9Y5K5)
T5 sequence (whole entry): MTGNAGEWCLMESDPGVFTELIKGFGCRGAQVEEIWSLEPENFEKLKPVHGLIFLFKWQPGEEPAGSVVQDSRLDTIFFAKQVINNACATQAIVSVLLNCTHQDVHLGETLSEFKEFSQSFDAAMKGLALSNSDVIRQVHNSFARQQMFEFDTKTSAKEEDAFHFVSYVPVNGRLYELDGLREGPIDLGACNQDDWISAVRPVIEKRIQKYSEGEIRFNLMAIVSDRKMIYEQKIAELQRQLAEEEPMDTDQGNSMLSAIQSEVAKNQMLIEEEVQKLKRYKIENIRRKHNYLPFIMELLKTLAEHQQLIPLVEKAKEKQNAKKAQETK
Method in brief: as §1

USP10 = USP10 (UniProt Q14694)
Method in brief: as §1

USP15 = target: T6, USP15 (UniProt Q9Y4E8)
T6 sequence (whole entry): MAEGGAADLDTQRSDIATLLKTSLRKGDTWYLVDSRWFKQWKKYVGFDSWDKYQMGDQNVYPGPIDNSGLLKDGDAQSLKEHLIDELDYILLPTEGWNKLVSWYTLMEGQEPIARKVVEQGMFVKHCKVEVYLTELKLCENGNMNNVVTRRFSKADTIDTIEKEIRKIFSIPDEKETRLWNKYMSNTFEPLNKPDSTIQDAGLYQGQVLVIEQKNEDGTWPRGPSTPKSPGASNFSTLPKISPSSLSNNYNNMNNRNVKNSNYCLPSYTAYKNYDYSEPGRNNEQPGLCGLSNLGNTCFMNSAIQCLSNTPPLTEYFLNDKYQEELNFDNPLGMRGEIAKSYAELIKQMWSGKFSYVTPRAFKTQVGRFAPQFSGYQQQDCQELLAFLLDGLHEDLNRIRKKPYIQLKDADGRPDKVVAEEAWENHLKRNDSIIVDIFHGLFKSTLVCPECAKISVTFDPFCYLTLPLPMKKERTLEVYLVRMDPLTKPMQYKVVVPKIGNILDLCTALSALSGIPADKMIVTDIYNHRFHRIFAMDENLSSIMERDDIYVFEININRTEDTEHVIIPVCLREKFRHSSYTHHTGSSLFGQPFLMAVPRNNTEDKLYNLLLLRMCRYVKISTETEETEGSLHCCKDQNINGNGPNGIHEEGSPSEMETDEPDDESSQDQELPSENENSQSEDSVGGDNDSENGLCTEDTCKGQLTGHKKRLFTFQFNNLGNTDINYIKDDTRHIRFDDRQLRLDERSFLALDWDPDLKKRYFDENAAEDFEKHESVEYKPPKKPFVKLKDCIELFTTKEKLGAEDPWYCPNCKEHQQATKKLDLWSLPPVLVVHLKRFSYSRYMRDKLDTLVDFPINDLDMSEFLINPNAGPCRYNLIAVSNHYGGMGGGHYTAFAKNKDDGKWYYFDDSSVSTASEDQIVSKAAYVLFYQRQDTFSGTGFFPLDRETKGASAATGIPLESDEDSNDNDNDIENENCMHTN
Method in brief: as §1

USP16 = USP16 (UniProt Q9Y5T5)
Method in brief: as §1

Measured: log2 ratio of Biotin-Ahx-Ub-VS probe labelling

Sequence of USP16 (Q9Y5T5 whole entry, looked up): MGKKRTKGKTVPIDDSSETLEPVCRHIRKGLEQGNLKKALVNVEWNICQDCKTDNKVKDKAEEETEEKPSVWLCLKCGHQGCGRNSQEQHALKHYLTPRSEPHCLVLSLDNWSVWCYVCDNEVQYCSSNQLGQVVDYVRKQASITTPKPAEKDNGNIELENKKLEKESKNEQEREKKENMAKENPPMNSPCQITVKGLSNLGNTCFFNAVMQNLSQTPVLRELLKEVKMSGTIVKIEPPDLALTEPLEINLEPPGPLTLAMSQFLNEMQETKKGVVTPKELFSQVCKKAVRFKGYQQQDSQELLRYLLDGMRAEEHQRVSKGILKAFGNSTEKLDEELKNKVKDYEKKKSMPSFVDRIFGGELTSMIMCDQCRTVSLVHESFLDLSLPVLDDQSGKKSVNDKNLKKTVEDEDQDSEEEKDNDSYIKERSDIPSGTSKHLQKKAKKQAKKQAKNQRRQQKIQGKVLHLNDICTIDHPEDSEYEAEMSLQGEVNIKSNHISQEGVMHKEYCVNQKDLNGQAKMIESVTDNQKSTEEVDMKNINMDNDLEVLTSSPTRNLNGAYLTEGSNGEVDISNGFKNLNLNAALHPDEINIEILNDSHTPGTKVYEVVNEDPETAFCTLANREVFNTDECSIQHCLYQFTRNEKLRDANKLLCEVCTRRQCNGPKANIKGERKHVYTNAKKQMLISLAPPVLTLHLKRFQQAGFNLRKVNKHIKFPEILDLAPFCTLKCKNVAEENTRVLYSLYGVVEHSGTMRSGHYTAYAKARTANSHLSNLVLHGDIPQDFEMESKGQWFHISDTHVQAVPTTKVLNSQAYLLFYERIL
Sequence of UCHL1 (P09936 whole entry, looked up): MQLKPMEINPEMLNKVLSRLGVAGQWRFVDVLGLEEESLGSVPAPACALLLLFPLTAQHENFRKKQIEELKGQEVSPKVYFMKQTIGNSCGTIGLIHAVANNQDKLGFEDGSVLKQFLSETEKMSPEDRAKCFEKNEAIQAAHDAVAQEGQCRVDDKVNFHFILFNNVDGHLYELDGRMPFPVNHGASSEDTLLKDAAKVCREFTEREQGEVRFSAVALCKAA
Sequence of USP10 (Q14694 whole entry): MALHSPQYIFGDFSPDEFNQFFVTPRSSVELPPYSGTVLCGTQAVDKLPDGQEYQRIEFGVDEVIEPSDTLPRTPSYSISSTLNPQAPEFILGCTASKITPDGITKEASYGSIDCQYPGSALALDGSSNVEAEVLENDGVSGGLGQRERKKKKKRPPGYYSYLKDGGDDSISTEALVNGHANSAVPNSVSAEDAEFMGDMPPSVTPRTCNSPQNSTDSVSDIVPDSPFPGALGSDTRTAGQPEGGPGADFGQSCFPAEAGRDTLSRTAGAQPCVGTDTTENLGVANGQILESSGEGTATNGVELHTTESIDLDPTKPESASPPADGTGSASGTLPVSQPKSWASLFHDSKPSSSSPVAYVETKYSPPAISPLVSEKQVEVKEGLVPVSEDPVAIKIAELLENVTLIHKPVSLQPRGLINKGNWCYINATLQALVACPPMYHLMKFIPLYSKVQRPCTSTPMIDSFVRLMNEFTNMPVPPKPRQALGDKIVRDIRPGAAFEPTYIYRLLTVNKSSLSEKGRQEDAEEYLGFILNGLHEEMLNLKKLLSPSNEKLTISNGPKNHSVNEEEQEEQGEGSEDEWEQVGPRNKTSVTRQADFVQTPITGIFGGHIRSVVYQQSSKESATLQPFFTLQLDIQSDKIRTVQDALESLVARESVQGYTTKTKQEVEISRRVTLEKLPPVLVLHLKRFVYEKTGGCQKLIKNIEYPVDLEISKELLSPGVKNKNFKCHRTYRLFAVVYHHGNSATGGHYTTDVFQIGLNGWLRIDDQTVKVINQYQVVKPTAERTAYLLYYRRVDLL

CN(Cc1nc2ccccc2[nH]1)C(=O)CCl.Cl
inactive: OTUD6B -0.0126 | OTUD7B -0.039 | PRPF8 0.00724 | PSMD7 -0.142 | UCHL1 0.185 | UCHL3 0.504 | UCHL5 -0.121 | USP10 -0.14 | USP15 -0.17 | USP16 -0.572
